Each structure is given as a SMILES string. Inconclusive results are not listed. Activity calls are given as the source filed them. Calls follow the shape of the dose curve; as a rule, active = well fitted inhibition curve with a large enough effect; inconclusive = small, poorly fitted or top-dose-only effect; inactive = flat fitted curve, though single readings scatter.

In PubChem BioAssay (NCATS) one finds Potency data, which are given here for twelve compounds.

Holding throughout (test): qHTS profiling for inhibitors of Plasmodium falciparum proliferation (AID 504749); also: nearly all actives have a fitted effect of over 60% in size
Conditions in all cases: P. falciparum in erythrocytes, SYBR Green DNA, 72 h; series mostly up to 12.8 µM
(Quantitative high-throughput screening tests each substance at several concentrations.)

The test system of one assay is AA1029. The gist of the method: (§1)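 P. falciparum-infected erythrocytes (0.3% parasitemia, 2.5% hematocrit) incubated with compound 72 h at 37 C, 5% CO2. Parasite DNA detected by SYBR Green after lysis, overnight at room temperature; normalised to 0.29 uM artemisinin and DMSO.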
The subject of another assay is C2A. The gist of the method:
as §1

Another assay relates to CP211. The gist of the method: as §1
Another assay deals with CP217. The gist of the method:
as §1

In a further assay the test system is CP237. The gist of the method: as §1
For the next assay, the system named is CP252. The gist of the method:
as §1

For another assay, the system named is CP269. The gist of the method: as §1
Another assay concerns CP286. The gist of the method:
as §1

The subject of the next assay is CP291. The gist of the method: as §1
In a further assay the test system is CP305. The gist of the method: as §1
A further assay deals with CP315. The gist of the method:
as §1

In another assay the test system is CP335. The gist of the method: as §1
The subject of a further assay is DFO2036. The gist of the method: as §1
The test system of the next assay is DIV30. The gist of the method:
as §1

The subject of the next assay is ECU. The gist of the method:
as §1

For a further assay, the system named is HB3. The gist of the method:
as §1

The next assay has as its system P93_24. The gist of the method: as §1
The subject of a further assay is P94_40. The gist of the method: as §1
The test system of the next assay is PC26. The gist of the method: as §1
A further assay concerns TAB165. The gist of the method:
as §1
Potency is read from the fitted curve at half-maximal effect.

As to `CCN[C@@H]1C[C@H](C)S(=O)(=O)c2sc(S(N)(=O)=O)cc21`, the Potency result with AA1029, in the assay on C2A, with CP211, with CP217, in the assay on CP237 and in the assay on CP252 was “inactive” in each case. For the same compound, the Potency entry with CP269, in the assay with CP286, in the assay with CP291, in the assay on CP305, in the assay with CP315 and with CP335 was “inactive” each time. For the same compound, the Potency result in the assay on DFO2036, with DIV30, in the assay on ECU, in the assay with HB3, in the assay on P93_24 and with P94_40 was “inactive” throughout. For the same compound, the Potency result with PC26 and in the assay with TAB165 was “inactive” throughout.
`COc1c(O)cc2c(c1O)[C@@H]1O[C@@H](CO)[C@@H](O)[C@@H](O)[C@@H]1OC2=O`: the Potency result in the assay with AA1029, in the assay with C2A, with CP211, in the assay on CP217, in the assay with CP237 and with CP252 was “inactive” throughout. For the same compound, the Potency entry in the assay on CP269, in the assay on CP286, in the assay with CP291, in the assay on CP305, in the assay with CP315 and in the assay with CP335 was “inactive” throughout. The Potency entry in the assay on DFO2036, with DIV30, in the assay with ECU, in the assay on HB3, in the assay with P93_24 and with P94_40 was “inactive” each time. The Potency entry in the assay on PC26 and in the assay with TAB165 was “inactive” throughout.
For `CN(C)[C@H]1C(=O)C(C(=O)NCN2CCCC2)=C(O)[C@]2(O)C(=O)C3=C(O)c4c(O)cccc4[C@@](C)(O)[C@H]3C[C@@H]12`, the Potency entry in the assay with AA1029, in the assay with C2A, in the assay on CP211, in the assay on CP217, with CP237 and with CP252 was “inactive” throughout. For the same compound, the Potency entry in the assay with CP269, in the assay with CP286, in the assay with CP291, in the assay with CP305, in the assay with CP315 and in the assay with CP335 was “inactive” in each case. The Potency result in the assay with DFO2036, with DIV30, in the assay with ECU, in the assay with HB3, with P93_24 and with P94_40 was “inactive” in each case. The Potency result in the assay with PC26 and in the assay on TAB165 was “inactive” each time.
Turning to `NC(=O)OC[C@H](O)COc1ccc(Cl)cc1`, the Potency entry in the assay with AA1029, in the assay with C2A, in the assay with CP211, with CP217, in the assay with CP237 and with CP252 was “inactive” in each case. Besides, the Potency entry in the assay on CP269, in the assay with CP286, with CP291, in the assay with CP305, with CP315 and in the assay with CP335 was “inactive” in each case. The Potency entry in the assay on DFO2036, in the assay with DIV30, in the assay on ECU, in the assay on HB3, in the assay on P93_24 and in the assay on P94_40 was “inactive” in each case. The Potency entry in the assay on PC26 and in the assay with TAB165 was “inactive” each time.
Take `CO[C@H]1C[C@@H](O[C@@H]2[C@H](C)[C@H](O[C@@H]3O[C@@H](C)C[C@@H](N(C)C)[C@@H]3O)[C@H](C)C[C@]3(CO3)C(=O)[C@H](C)[C@H](O)[C@H](C)[C@H](C)OC(=O)[C@@H]2C)O[C@@H](C)[C@H]1O`: the Potency entry with AA1029, in the assay on C2A, with CP211, in the assay with CP217, in the assay on CP237 and with CP252 was “inactive” throughout. In addition, the Potency entry in the assay on CP269, with CP286, with CP291, with CP305, in the assay with CP315 and with CP335 was “inactive” each time. The Potency entry in the assay on DFO2036, with DIV30, with ECU, in the assay with HB3, in the assay with P93_24 and with P94_40 was “inactive” throughout. The Potency result in the assay on PC26 and with TAB165 was “inactive” in each case.
Regarding `CN(N=O)C(=O)N[C@H]1[C@@H](O)[C@H](O)[C@H](CO)O[C@@H]1O`, the Potency result with AA1029, in the assay with C2A, in the assay with CP211, with CP217, in the assay on CP237 and in the assay on CP252 was “inactive” throughout. In addition, the Potency entry in the assay on CP269, with CP286, in the assay on CP291, in the assay with CP305, in the assay on CP315 and with CP335 was “inactive” in each case. For the same compound, the Potency entry in the assay with DFO2036, with DIV30, in the assay on ECU, in the assay with HB3, with P93_24 and with P94_40 was “inactive” throughout. The Potency entry with PC26 and in the assay with TAB165 was “inactive” in each case.
For `C[C@@H](CN(C)C)CN1c2ccccc2CCc2ccccc21`, the Potency entry with AA1029, in the assay with C2A, in the assay on CP217, in the assay on CP252, in the assay with CP286 and in the assay on CP291 was “inactive” each time. The Potency result in the assay on CP305, in the assay with CP315, with CP335, with DFO2036, in the assay on ECU and in the assay with HB3 was “inactive” throughout. Also, the Potency entry with TAB165 is “inactive”.
`O=c1[nH]c(=O)n([C@@H]2C[C@H](O)[C@H](CO)O2)cc1I`: the Potency entry in the assay with AA1029, in the assay on C2A, in the assay with CP211, in the assay with CP217, in the assay with CP237 and in the assay on CP252 was “inactive” in each case. Besides, the Potency result with CP269, in the assay with CP286, in the assay on CP291, in the assay on CP305, with CP315 and with CP335 was “inactive” throughout. Further, the Potency entry in the assay on DFO2036, with DIV30, in the assay with ECU, in the assay with HB3, in the assay on P93_24 and in the assay with P94_40 was “inactive” in each case. In addition, the Potency result with PC26 and in the assay with TAB165 was “inactive” each time.
In the case of `CN[C@@H]1[C@H](O[C@@H]2O[C@H](CO)[C@@H](N)[C@H](O)[C@@H]2O)O[C@H]2C[C@@H](N)[C@@H](O[C@H]3[C@@H](O)[C@H](O)[C@H](N)C[C@@H]3N)O[C@H]2[C@H]1O`, the Potency entry in the assay with AA1029, in the assay with C2A, with CP211, in the assay on CP217, in the assay with CP237 and in the assay on CP252 was “inactive” each time. In addition, the Potency entry in the assay with CP269, with CP286, in the assay with CP291, with CP305, with CP315 and with CP335 was “inactive” in each case. Further, the Potency entry with DFO2036, in the assay on DIV30, in the assay on ECU, in the assay with HB3, with P93_24 and with P94_40 was “inactive” in each case. Moreover, the Potency entry in the assay on PC26 and with TAB165 was “inactive” in each case.
In the case of `CCN(CC)CC#CCOC(=O)[C@@](O)(c1ccccc1)C1CCCCC1`, the Potency result in the assay on CP252, in the assay on CP315 and with HB3 was “inactive” in each case. In addition, in the assay with ECU, the Potency was 12.6 µM (active).
For `C[n+]1ccccc1/C=N\O`, the Potency entry with AA1029, in the assay with C2A, in the assay with CP211, in the assay on CP217, in the assay with CP237 and in the assay on CP252 was “inactive” throughout. The Potency result in the assay with CP269, in the assay with CP286, in the assay with CP291, in the assay with CP305, in the assay on CP315 and with CP335 was “inactive” in each case. Besides, the Potency result with DFO2036, in the assay on DIV30, in the assay with ECU, in the assay on HB3, in the assay on P93_24 and in the assay with P94_40 was “inactive” throughout. Besides, the Potency result in the assay with PC26 and in the assay with TAB165 was “inactive” throughout.
Consider `CC(=O)N(CC(O)CN(C(C)=O)c1c(I)c(C(=O)NC[C@@H](O)CO)c(I)c(C(=O)NC[C@@H](O)CO)c1I)c1c(I)c(C(=O)NC[C@@H](O)CO)c(I)c(C(=O)NC[C@@H](O)CO)c1I`, for which the Potency result with AA1029, in the assay on C2A, with CP211, in the assay with CP217, with CP237 and with CP252 was “inactive” each time. Moreover, the Potency result in the assay with CP269, in the assay on CP286, in the assay with CP291, in the assay on CP305, in the assay with CP315 and in the assay with CP335 was “inactive” in each case. Also, the Potency result with DFO2036, in the assay with DIV30, in the assay with ECU, in the assay with HB3, in the assay on P93_24 and with P94_40 was “inactive” in each case. Besides, the Potency result in the assay with PC26 and in the assay on TAB165 was “inactive” each time.
